Laboratory results as given in PubChem BioAssay (EPA / NIEHS).
“And” between values parts separate entries of the source, which are not always exact repeats. Identical values can stand only once. Records with an inconclusive call do not appear. The source made the active and inactive calls. The calls were made as follows: active = hit-call score of the fitted dose curve at least 0.9, where 1 is the maximum; inconclusive = response in the unintended direction; inactive = score below 0.9.

These compounds were tested against human Peripheral-type Benzodiazepine Receptor (PBR), TSPO (gene 706) (UniProt P30536) (assay: NVS_MP_hPBR: NovaScreen (NVS) Membrane Protein Assay for human Peripheral-type Benzodiazepine Receptor (PBR) (AID 2283331);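 also: hits reduce radioligand binding relative to DMSO baseline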).
Chain of human Peripheral-type Benzodiazepine Receptor (PBR), TSPO (gene 706) (P30536 whole entry, looked up): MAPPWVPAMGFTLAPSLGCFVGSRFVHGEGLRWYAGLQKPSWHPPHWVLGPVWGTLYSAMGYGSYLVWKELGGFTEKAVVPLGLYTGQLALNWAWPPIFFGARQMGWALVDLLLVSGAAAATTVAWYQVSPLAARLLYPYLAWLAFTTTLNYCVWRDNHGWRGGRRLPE
How it was run: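 Radioligand displacement on human colonic cell membranes, 1 h incubation; bound radioactivity by filtration and scintillation counting. Primary screen in duplicate at 25 uM single concentration, actives followed up in concentration series; loss of binding versus DMSO.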
For `C[C@H]1CCCC(=O)CCC/C=C/c2cc(O)cc(O)c2C(=O)O1`, the AC50 was 1.66 µM (active). `CCC[CH2][Sn]([CH2]CCC)([CH2]CCC)[O]C(=O)c1ccccc1` was tested, and the AC50 was 5.59 µM (active). In the case of `COP(=O)(OC)O/C(=C\Cl)c1cc(Cl)c(Cl)cc1Cl`, the AC50 is reported as 0.401 µM (active). In the case of `CCOC(=O)/C=C(C)/C=C/C[C@@H](C)CCCC(C)C`, the AC50 is reported as 33.2 µM (active). In the case of `O=C(OC1CCCCC1)c1ccccc1C(=O)OC1CCCCC1`, the AC50 is reported as 3.21 µM (active) and 6.79 µM (active). For `Nc1ccc(-c2ccc(N)c(Cl)c2)cc1Cl`, the AC50 was 9.91 µM (active). With `CC(C)(c1ccc(OCC2CO2)cc1)c1ccc(OCC2CO2)cc1` (configuration not stated) the AC50 was 7.73 µM (active). For `CCOP(=S)(OCC)SCCS(=O)(=O)CC`, the AC50 was 30.7 µM (active). In the case of `COP(=S)(OC)Oc1ccc(Sc2ccc(OP(=S)(OC)OC)cc2)cc1`, the AC50 is reported as 1.16 µM (active) and 16.9 µM (active). For `COP(=S)(OC)Oc1c(Cl)cc(C)cc1Cl`, the AC50 was 9.23 µM (active). For `Clc1ccc(COC(Cn2ccnc2)c2ccc(Cl)cc2Cl)cc1` (configuration not stated), the AC50 was 1.09 µM (active). With `COP(=S)(OC)Oc1ccc(S(=O)(=O)N(C)C)cc1` the AC50 was 5.32 µM (active). For `Cc1ccccc1C(=O)Nc1cccc(OC(C)C)c1`, the AC50 was 1.12 µM (active). With `COc1cc(-c2ccc(N)c(OC)c2)ccc1N` the AC50 was 19.4 µM (active).

These compounds were tested against human Androgen Receptor (AR), AR (gene 367) (UniProt P10275) (assay: NVS_NR_hAR: NovaScreen (NVS) Nuclear Receptor Binding Assay for human Androgen Receptor (AR) (AID 2283332)).
Chain of human Androgen Receptor (AR), AR (gene 367) (P10275 whole entry, looked up): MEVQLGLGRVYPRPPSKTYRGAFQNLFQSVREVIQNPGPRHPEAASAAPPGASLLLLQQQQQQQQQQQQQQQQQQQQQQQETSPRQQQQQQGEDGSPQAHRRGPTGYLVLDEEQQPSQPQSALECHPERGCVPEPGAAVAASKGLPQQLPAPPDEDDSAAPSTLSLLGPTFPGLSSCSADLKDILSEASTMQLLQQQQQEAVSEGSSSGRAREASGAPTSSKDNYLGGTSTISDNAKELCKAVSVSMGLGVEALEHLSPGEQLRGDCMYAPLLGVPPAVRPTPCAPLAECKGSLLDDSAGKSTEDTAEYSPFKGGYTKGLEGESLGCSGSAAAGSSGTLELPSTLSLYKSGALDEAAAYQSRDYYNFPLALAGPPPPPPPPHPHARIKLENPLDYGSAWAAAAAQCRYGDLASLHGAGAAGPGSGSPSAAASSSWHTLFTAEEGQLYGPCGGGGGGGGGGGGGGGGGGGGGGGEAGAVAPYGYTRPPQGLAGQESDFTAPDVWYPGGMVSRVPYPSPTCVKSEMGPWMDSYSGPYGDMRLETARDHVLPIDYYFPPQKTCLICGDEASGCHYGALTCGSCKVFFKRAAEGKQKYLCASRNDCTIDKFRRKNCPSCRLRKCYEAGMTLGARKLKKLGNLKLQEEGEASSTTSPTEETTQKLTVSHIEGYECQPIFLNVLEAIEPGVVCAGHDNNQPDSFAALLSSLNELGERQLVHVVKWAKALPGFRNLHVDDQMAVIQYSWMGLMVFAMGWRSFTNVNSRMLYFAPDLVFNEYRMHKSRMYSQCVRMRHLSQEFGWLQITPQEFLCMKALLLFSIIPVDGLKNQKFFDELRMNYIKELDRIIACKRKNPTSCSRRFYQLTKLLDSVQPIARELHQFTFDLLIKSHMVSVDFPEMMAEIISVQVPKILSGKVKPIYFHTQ
How it was run: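 LnCAP cell-free extract; radioligand displacement read by scintillation counting after 20 h. Primary screen single concentration 25 uM in duplicate, actives then run as concentration series; loss-of-signal fitted relative to DMSO baseline.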
With `Cl/C=C\C[N+]12CN3CN(CN(C3)C1)C2` the outcome was “inactive”. `N#CCCO` was tested, and the outcome was “inactive”. With `CC12CC1(C)C(=O)N(c1cc(Cl)cc(Cl)c1)C2=O` (configuration not stated) the AC50 was 17.1 nM (active) and 355 nM (active). For `COP(=S)(OC)Oc1ccc(Sc2ccc(OP(=S)(OC)OC)cc2)cc1`, the AC50 was 17.9 µM (active). `CCN(CC)C(=O)Cl` was tested, and the outcome was “inactive”.

What follows are compounds tested against rat Peripheral-type Benzodiazepine Receptor (PBR), Tspo (gene 24230) (UniProt P16257) (assay: NVS_MP_rPBR: NovaScreen (NVS) Membrane Protein Assay for rat Peripheral-type Benzodiazepine Receptor (PBR) (AID 2283335)).
Chain of rat Peripheral-type Benzodiazepine Receptor (PBR), Tspo (gene 24230) (P16257 whole entry, looked up): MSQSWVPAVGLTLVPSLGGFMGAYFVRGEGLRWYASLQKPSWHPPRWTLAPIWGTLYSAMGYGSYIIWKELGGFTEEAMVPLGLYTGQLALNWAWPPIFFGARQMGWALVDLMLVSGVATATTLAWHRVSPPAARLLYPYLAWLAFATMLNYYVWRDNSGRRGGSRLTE
How it was run: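 Rat kidney membranes; radioligand binding with displacement, filter-based scintillation counting, 1 h incubation. Primary screen in duplicate at 25 uM, actives followed in concentration series; loss of binding vs DMSO.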
With `C[C@H]1CCCC(=O)CCC/C=C/c2cc(O)cc(O)c2C(=O)O1` the AC50 was 0.346 µM (active). With `O=C(Cc1ccccc1)c1ccccc1` the AC50 was 9.94 µM (active). In the case of `COP(=O)(OC)O/C(=C\Cl)c1cc(Cl)c(Cl)cc1Cl`, the AC50 is reported as 0.38 µM (active). In the case of `CCOC(=O)/C=C(C)/C=C/C[C@@H](C)CCCC(C)C`, the AC50 is reported as 17.6 µM (active). For `CC12CC1(C)C(=O)N(c1cc(Cl)cc(Cl)c1)C2=O` (configuration not stated), the AC50 was 6.63 µM (active) and 1.03 µM (active) and 850 nM (active). `Nc1ccc(-c2ccc(N)c(Cl)c2)cc1Cl` was tested, and the outcome was “inactive”. For `CC(C)(c1ccc(OCC2CO2)cc1)c1ccc(OCC2CO2)cc1` (configuration not stated), the AC50 was 4.31 µM (active). `Clc1ccc(C2(Cn3cncn3)CC(Br)CO2)c(Cl)c1` (configuration not stated) was tested, and the AC50 was 14.5 µM (active). `COP(=S)(OC)Oc1ccc(Sc2ccc(OP(=S)(OC)OC)cc2)cc1` was tested, and the AC50 was 0.307 µM (active). In the case of `O=Cc1cccc(Oc2ccccc2)c1`, the outcome is reported as “inactive”. In the case of `COP(=S)(OC)Oc1c(Cl)cc(C)cc1Cl`, the outcome is reported as “inactive”. In the case of `Clc1ccc(COC(Cn2ccnc2)c2ccc(Cl)cc2Cl)cc1` (configuration not stated), the AC50 is reported as 1.63 µM (active). `Nc1cccc2ccccc12` was tested, and the outcome was “inactive”. `COP(=S)(OC)Oc1ccc(S(=O)(=O)N(C)C)cc1` was tested, and the AC50 was 1.45 µM (active). `Cc1ccccc1C(=O)Nc1cccc(OC(C)C)c1` was tested, and the AC50 was 1.13 µM (active). `COc1cc(-c2ccc(N)c(OC)c2)ccc1N` was tested, and the AC50 was 2.75 µM (active) and 2.71 µM (active). `O=[N+]([O-])c1ccc2c3c(cccc13)CC2` was tested, and the AC50 was 13.3 µM (active). In the case of `CCOP(=S)(OCC)Oc1ccc(S(C)=O)cc1` (configuration not stated), the outcome is reported as “inactive”.
